The values that follow come from PubChem BioAssay.

The structures appear in SMILES notation.

The first experiment is described as follows: viability loss with induced miR-34 in A549 – imaging, A549 dox-inducible miR-34, nuclei and caspase counts, primary screen (AID 1347080). Also: test concentration not given here. The following applies: A549 miR-34 inducible, Hoechst nuclei count, 48 h; measured here: total cells with miR-34 induction; stronger effect = lower value.
Turning to `Cc1nnsc1C(=O)Nc1ccc(-n2nc(C(F)(F)F)cc2C(F)(F)F)cc1`, the cell count is 5850.
The same measure, in the same setting: for `CCCCC[C@H](O)/C=C/[C@H]1CC[C@@H](O)[C@@H]1C/C=C\CCCC(=O)O` the value was 5950; for `CCOC(=O)c1ccnc(C(=O)OCC)c1`, 5540; for `CCCCC(C)(C)[C@H](O)/C=C/[C@H]1[C@H](O)CC(=O)[C@@H]1CC(=O)CCCCC(=O)O`, 5680.
In turn, `CCCCC[C@H](O)/C=C/[C@H]1[C@H](O)CC(=O)[C@@H]1CCCCCCCCC(=O)O` had a cell count of 5400.
Take `CC(C)CCCCCCC/C=C\C(=O)O`: the cell count stood at 5830.
In the case of `CCCCC[C@H](O)/C=C/[C@H]1C2COC(C2)[C@@H]1C/C=C/CCCC(=O)O` (stereo not given in full), the cell count was determined as 5790.
Consider `CCCCC/C=C\C/C=C\C/C=C\C/C=C\CCCC(=O)SCC(O)CO` (stereo not given), for which the cell count was found to be 5460.
On the same count and under the same terms, for `CCCCC[C@H](O)/C=C/[C@@H]1[C@@H](C/C=C/CCCC(=O)O)[C@H](O)C[C@H]1O` the value was 5260; for `CCCCCC(=O)CC[C@H]1C(=O)C=C[C@@H]1C/C=C\CCCC(=O)O`, 5270.
The compound `CC(C)CC[C@@H](O)[C@@H](C)C1CCC2C3CC=C4C[C@@H](O)CC[C@]4(C)C3CC[C@@]21C` (stereo not given in full) showed a cell count of 5170.

The same experiment, now with this note: A549 miR-34 inducible, Hoechst nuclei count, 48 h; measured here: total cells without miR-34 induction.
Regarding `CCCCCC(=O)/C=C/[C@H]1[C@H](O)CC(=O)[C@@H]1CCCCCCC(=O)O`, the cell count turned out to be 5690.
As for `CCCCC[C@](C)(O)/C=C/[C@@H]1[C@@H](C/C=C\CCCC(=O)OC)[C@@H](O)C[C@H]1O`, the cell count is 6490.
Consider `CCCCC/C=C\C/C=C\CCCCCCCC(=O)OCC`, for which the cell count is 5230.
As to `CCCCC[C@H](O)C/C=C1/C(=O)C[C@H](O)[C@@H]1C/C=C\CCCC(=O)O`, the cell count was determined as 5650.
In turn, `CCCCCCC[C@H](O)/C=C/[C@@H]1[C@@H](C/C=C\CCCC(=O)O)[C@@H](O)C[C@H]1O` returned a cell count of 6520.
`CCCCC[C@H](O)/C=C/[C@@H]1[C@H]2C/C(=C\CCCC(=O)O)C[C@H]2C[C@H]1O`: the cell count is 6660.
`CCCCCCCCCCCCCCCC(=O)OC[C@@H](O)COP(=O)([O-])OCC[N+](C)(C)C` returned a cell count of 5770.
`CCCCC[C@H](O)/C=C/[C@H]1C(=O)C[C@H](O)[C@@H]1C/C=C\CCCC(=O)OCC(O)CO` (stereo not given in full) returned a cell count of 5740.
On the same count and under the same terms, for `CCCCCCC(Sc1nc(Cl)cc(NCc2ccc(-c3ccccc3)cc2)n1)C(=O)O` (stereo not given) the value was 6180; for `CC(C)OC(=O)CCC/C=C\C[C@@H]1[C@@H](/C=C/C(=O)COc2cccc(C(F)(F)F)c2)[C@H](O)C[C@@H]1O`, 6280.
Regarding `COc1cc([C@@H]2c3cc4c(cc3[C@@H](OC3OC5COC(C)OC5C(O)C3O)[C@H]3COC(=O)[C@H]23)OCO4)cc(OC)c1O` (stereo not given in full), the cell count was 2230.
In the case of `O=C(O)CCC/C=C/C[C@@H]1[C@@H](/C=C/[C@@H](O)COc2cccc(C(F)(F)F)c2)[C@H](O)C[C@@H]1O`, the cell count turned out to be 6570.
In turn, `c1ccc(C(OC2CCN(CCCc3nn[nH]n3)CC2)c2ccccc2)cc1` displayed a cell count of 6240.
On the same count and under the same terms, the same measure for `COc1ccc(/C=C/C(=O)CC(=O)/C=C/c2cccc(O)c2OC)cc1O`: 3790; for `CCCCC[C@H](O)/C=C/[C@H]1C2CC(CO2)[C@@H]1C/C=C\CCCC(=O)O` (stereo not given in full): 5650; for `O=C(O)CCC/C=C\C[C@@H]1[C@@H](/C=C/[C@@H](O)COc2ccccc2)[C@H](O)C[C@@H]1O`: 6700.
In turn, `O=C(Cc1ccccc1Nc1c(Cl)cccc1Cl)Oc1ccc(-c2cc(=S)ss2)cc1` registered a cell count of 6570.
In turn, `CCCCC(C)(C)[C@H](O)/C=C/[C@H]1C=CC(=O)[C@@H]1C/C=C\CCCC(=O)O` displayed a cell count of 6200.
In turn, `CCCCC[C@H](O)/C=C/[C@H]1[C@H](O)CC(=O)[C@@H]1C/C=C\CCCC(=O)Oc1ccc(NC(C)=O)cc1` registered a cell count of 6060.
With `Cc1c(C)c2c(c(C)c1O)CCC(C)(CCCC(C)C(=O)O)O2` (stereo not given), the cell count stood at 6120.
Consider `CCCCC/C=C\C/C=C\CCCCCCCC(=O)OCC(COC(=O)CCCCCCCCCCCCCCC)OC(=O)CCCCCCC/C=C\CCCCCCCC` (stereo not given), for which the cell count is 5790.
For the compound `CCCCCOc1ccccc1C(O)CC#CCCCC(=O)OC` (stereo not given), the cell count was 6340.
Compound `CCCCCCCC/C=C\CCCCCCCC(=O)N[C@H](CO)Cc1ccc(O)cc1` gave a cell count of 5860.
Turning to `C=C1C[C@H](O)[C@H](C/C=C\CCCC(=O)O)[C@H]1/C=C/[C@@H](O)CCCCC`, the cell count turned out to be 6010.
Same read-out and setting: the same measure for `CCCCCC/C=C\CCCCCCCC(=O)OCC`: 6150; for `CCCCCCCCCCCCCCCC(=O)OCC`: 5950; for `COc1ccc2c(c1)c(CC(=O)Nc1ccc(NC(C)=O)cc1)c(C)n2C(=O)c1ccc(Cl)cc1`: 5610.
On to `CC(C)Oc1ccc(Cc2ccc(NC3=NCCN3)cc2)cc1`, for which the cell count stood at 6040.
Consider `CCCCC[C@H](O)/C=C/[C@H]1C=CC(=O)[C@H]1CCCCCCC(=O)O`, for which the cell count came to 5760.
